From PubChem BioAssay come the findings set out here.

Assay [1] is described as follows: inhibitors of TNFa-induced NFkB p65 translocation, primary screen, imaging, HUVEC, MLSMR starter and 10KST1 sets (AID 438;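 active means inhibition above 20% together with a positive visual image hit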;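 further: compound added about 3h40 before a 20 min TNFalpha stimulation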;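 on inhibition: signal is the nuclear over cytoplasmic p65 intensity ratio per well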). To be noted: HUVEC TNFa-induced p65 nuclear translocation; cell count: measured here: nuclei count (cytotoxicity indicator), at 2.08 µM; inhibition: at 2 µM, stronger effect = higher value, 0% TNFa-plus-vehicle, 100% no-TNFa wells.
Assay [2] is described as follows: reduction of polyQ htt aggregates in cells – imaging, exon1htt(103Q)mCFP cells, high-content imaging, primary screen (AID 483;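 active means visual image review flags a hit and inhibition of aggregation exceeds 20%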;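 further: compound exposure lasted 3 days before fixation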;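 on nuclei count: percent of the per-plate median nuclei count of sample wells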). To be noted: exon1htt(103Q)mCFP cell line, aggregate imaging, at 2 µM; inhibition of aggregation: stronger effect = higher value; nuclei count: measured here: cell count, toxicity.
Assay [3] in a line: endothelial E-selectin expression blockers – imaging, HUVEC, immunofluorescence, MLSMR starter and 10KST1 sets, primary screen (AID 487;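 active means visually confirmed hit in the image check and inhibition above 20%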;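 on inhibition: signal is fraction of cell area covered by stained E-selectin grains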;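 on nuclei count: 100% = median nuclei count of all wells on the same plate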). To be noted: HUVEC TNFalpha-induced E-selectin immunofluorescence imaging, at 2 µM; inhibition: stronger effect = higher value; nuclei count: measured here: cell number, toxicity.
A short description of assay [4]: Primary imaging screen for DUSP6 inhibitors that restore phospho-Erk in transfected HeLa cells, chemical complementation (AID 609;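 active means compounds giving at least 50% inhibition in the cell-based MKP-3 phosphatase rescue imaging test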;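 on inhibition: phospho-Erk level distribution per well compared with pooled transfected vehicle control wells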). To be noted: HeLa MKP-3 transfected, phospho-Erk imaging KS statistic, at 10 µM, cells stimulated with TPA for 15 min.
Assay [5] concerns the target Dual specificity protein phosphatase 6 (Homo sapiens) (UniProt Q16828). The description is as above. To be noted: HeLa MKP-3 transfected, phospho-Erk imaging KS statistic; at 10 µM; stronger effect = higher value; cells stimulated with TPA for 15 min.
Assay [6] deals with Voltage-gated potassium channel subunit beta-2 (Rattus norvegicus) (UniProt P62483). Description: inhibitors of rat Kvbeta2 reductase activity – biochemical, NADPH fluorescence, primary screen (AID 622).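 Further: slope of raw intensity against log time taken from 70 to 1610 s.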 To be noted: recombinant KvBeta, 4-cyanobenzaldehyde reduction, at 10 µM, stronger effect = higher value.
Assay [7] has the same target. Description: enhancers of rat Kvbeta2 NADPH turnover – biochemical, NADPH fluorescence, primary screen (AID 623;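 active means NADPH fluorescence slope more negative than the mean of all samples by about 3 SD, 99.7% confidence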;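 further: fluorescence intensity change per second fitted from 20 to 320 s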). To be noted: Recombinant KvBeta, NADPH fluorescence decrease slope, 10 min; at 10 µM; stronger effect = lower value.
The target in assay [8] is Alpha-2C adrenergic receptor (Homo sapiens) (UniProt P18825). Description: compounds altering alpha2C-coupled GIRK flux – cell-based, HEK293 alpha2C/GIRK1/2, thallium flux, primary screen (AID 624;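 active means fluorescence slope after compound addition differing from the mean of all screened samples at 99.7% confidence, in either direction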;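 further: slope of fluorescence ratio to pre-addition baseline per second over 15 to 24 s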). To be noted: thallium flux BTC fluorescence, at 10 µM, actives lie on both sides.
Assay [9] is described as follows: inhibitors of larval lipid processing in zebrafish, primary screen, whole organism, PED6 fluorescence, gall bladder and intestine (AID 686;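 active means a full or partial loss of lipid-probe fluorescence in the fish gall bladder, intestine or both, judged by eye; inactive means no fluorescence loss, or compound toxic to the fish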;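 further: larvae 5 to 7 days old with five fish per well; signal comes from phospholipase A2 cleavage of quenched PED6 carried via bile; overnight exposure to compound and PED6 before scoring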). To be noted: Zebrafish larvae PED6 lipid processing, fluorescence scoring; screened at 20 µM (by protocol).
Assay [10] is described as follows: loss of swimming-algae plug formation – whole organism, Chlamydomonas reinhardtii, WT vs cilia-less mutant, absorbance, 96-well, primary screen (AID 463189;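 active means inhibition at or above 50% relative to wild type and mutant plate controls; inactive means inhibition below 50%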;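 further: 0% = wild type cc124 cells in DMSO and 100% = ciliumless bld1 mutant cells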). To be noted: Chlamydomonas reinhardtii gravitaxis, OD600 absorbance, 2 days; at 10 µM; stronger effect = higher value.
Assay [11] in a line: blockers of RIG-like receptor reporter activation – cell-based, Sendai virus stimulus, luciferase, 10K MLSCN set, TLR/RLR signaling modifier project, primary screen (AID 602276;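 active means inhibition at or above 50% at 10 µM; inactive means inhibition below 50%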;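 further: firefly luciferase from ISG56 promoter only with Renilla not read in this screen; 0% = Sendai virus plus DMSO and 100% = medium plus DMSO without virus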). To be noted: HEK293 RL24 IRF3 luciferase reporter, at 10 µM, stronger effect = higher value. (In general: Reporter assays use an easily measured gene product as a stand-in for the process of interest.)
Assay [12] in a line: TLR3 IRF3 reporter activation blockers – cell-based, poly I:C stimulus, luciferase, 10K MLSCN set, primary screen (AID 602277;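 active means inhibition of the reporter signal at or above 50%; inactive means inhibition below 50%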). To be noted: HEK293-TLR3 RL24 IRF3 luciferase reporter, at 10 µM, stronger effect = higher value.
Setting [13] is: measured here: cell density z-score.
[14] abbreviates: measured here: nuclear c-Myc green intensity z-score.
The mark [15] stands for this setting: measured here: nuclear pErk red intensity z-score, stronger effect = higher value.

Values joined by “and” are separate entries in the source; they are usually repeats but may differ in a detail not shown here. Equal entries are not always repeated. Active and inactive are the calls of the source.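 How the source made its calls, unless noted: active means fluorescence slope higher than the sample average by over 3 SD (cut at about -0.22 in these data, passing the limit was not always enough); inactive means the rest.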

Sequence of Dual specificity protein phosphatase 6 (Homo sapiens) (Q16828 whole entry, looked up): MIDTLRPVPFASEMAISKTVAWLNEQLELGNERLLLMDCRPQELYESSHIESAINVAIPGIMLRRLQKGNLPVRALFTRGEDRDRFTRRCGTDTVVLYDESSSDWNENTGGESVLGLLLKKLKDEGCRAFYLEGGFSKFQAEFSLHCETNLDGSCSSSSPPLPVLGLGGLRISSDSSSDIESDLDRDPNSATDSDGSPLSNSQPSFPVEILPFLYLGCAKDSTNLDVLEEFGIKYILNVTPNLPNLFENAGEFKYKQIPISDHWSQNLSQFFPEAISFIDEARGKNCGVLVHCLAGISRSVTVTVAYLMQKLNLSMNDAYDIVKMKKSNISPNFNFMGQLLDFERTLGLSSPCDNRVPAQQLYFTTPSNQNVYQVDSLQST
Sequence of Voltage-gated potassium channel subunit beta-2 (Rattus norvegicus) (P62483 whole entry, looked up): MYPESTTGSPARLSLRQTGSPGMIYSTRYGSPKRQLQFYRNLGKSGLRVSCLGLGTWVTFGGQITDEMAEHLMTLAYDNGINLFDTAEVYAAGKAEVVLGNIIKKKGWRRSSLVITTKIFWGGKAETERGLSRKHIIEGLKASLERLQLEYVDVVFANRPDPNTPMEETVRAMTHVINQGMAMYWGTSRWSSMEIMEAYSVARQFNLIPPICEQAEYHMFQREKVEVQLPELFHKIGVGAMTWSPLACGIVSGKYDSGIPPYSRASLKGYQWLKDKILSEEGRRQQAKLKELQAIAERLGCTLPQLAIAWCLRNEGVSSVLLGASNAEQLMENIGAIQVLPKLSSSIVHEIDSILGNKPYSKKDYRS
Sequence of Alpha-2C adrenergic receptor (Homo sapiens) (P18825 whole entry, looked up): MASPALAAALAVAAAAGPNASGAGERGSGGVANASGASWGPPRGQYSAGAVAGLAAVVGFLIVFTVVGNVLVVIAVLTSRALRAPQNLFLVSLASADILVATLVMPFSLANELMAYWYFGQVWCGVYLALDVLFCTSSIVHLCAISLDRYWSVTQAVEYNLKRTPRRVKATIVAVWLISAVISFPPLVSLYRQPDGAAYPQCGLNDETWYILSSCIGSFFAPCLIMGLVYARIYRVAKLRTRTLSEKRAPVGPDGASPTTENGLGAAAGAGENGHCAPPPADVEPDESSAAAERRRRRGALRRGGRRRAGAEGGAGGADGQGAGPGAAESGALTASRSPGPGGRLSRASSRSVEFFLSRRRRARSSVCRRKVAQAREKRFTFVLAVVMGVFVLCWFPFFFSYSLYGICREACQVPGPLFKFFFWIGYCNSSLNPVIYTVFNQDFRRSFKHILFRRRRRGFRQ

For orientation: inhibition means the drop in the measured response relative to a control, in per cent. With `O=C(O)CCc1cc(I)c(Oc2ccc(O)c(I)c2)c(I)c1`, in [1], the cell count was 623. Moreover, the inhibition is -9.5% (inactive) in assay [1]; -120% (inactive) in assay [3]; 9.37% (inactive) in assay [5]; 3.29% (inactive) in assay [10]; 21.3% (inactive) in assay [11]; 34.6% (inactive) in assay [12]. The inhibition of aggregation in assay [2] is -4.4% (inactive). Further, the results for the nuclei count in assay [2] and in assay [3] were 107% and 127%, respectively. Moreover, the figures for the z-score in assay [4] (setting [13]), in assay [4] (setting [14]) and in assay [4] (setting [15]) were 1.17, -0.143 and 0.645, respectively. For the same molecule, the fluorescence slope in [6] was -0.522 (inactive). For the same molecule, in assay [7], the NADPH fluorescence slope is -5.4e-05 (inactive). The slope in assay [8] was 0.00395 (inactive). Moreover, the outcome in assay [9] was inactive.
`Cc1cn([C@H]2C[C@H](N=[N+]=[N-])[C@@H](CO)O2)c(=O)[nH]c1=O`: in [1], the cell count turned out to be 663. Moreover, the inhibition in assay [1] is -4% (inactive); in assay [3], -133% (inactive); in [5], -6.41% (inactive); in assay [10], -6.84% (inactive); in assay [11], 17.8% (inactive); in assay [12], 37% (inactive). For the same molecule, the inhibition of aggregation in assay [2] is 1.9% (inactive). Besides, the values for the nuclei count in assay [2] and in [3] were 102% and 128%, respectively. Also, the z-score in assay [4] (setting [13]) was -0.406; in [4] (setting [14]), -0.912; in assay [4] (setting [15]), 2.26. Also, the fluorescence slope in [6] was -0.476 (inactive). Also, the NADPH fluorescence slope in [7] was 3.5e-07 (inactive). The slope in assay [8] was 0.00535 (inactive). The molecule was called inactive in assay [9].
With `CCC[C@@H]1C[C@@H](C(=O)N[C@H]([C@@H](C)O)[C@H]2O[C@H](SC)[C@H](O)[C@@H](O)C2O)N(C)C1` (stereo not given in full), the cell count in assay [1] stood at 619. Also, the inhibition is -4.3% (inactive) in [1]; -57.7% (inactive) in assay [3]; 8% (inactive) in [5]; 35.8% (inactive) in assay [10]; 19.5% (inactive) in [11]; 27.3% (inactive) in assay [12]. In assay [2], the inhibition of aggregation was 2.3% (inactive). Further, the figures for the nuclei count in assay [2] and in [3] were 101% and 123%, respectively. The z-score was -0.311 in assay [4] (setting [13]), -0.277 in [4] (setting [14]) and 0.417 in [4] (setting [15]). Also, in assay [6], the fluorescence slope is -0.465 (inactive). Moreover, the NADPH fluorescence slope in assay [7] was 2.2e-06 (inactive). Also, the slope in [8] was 0.0059 (inactive). In addition, the call in assay [9] was inactive.
With `CCN(CCCc1ccccc1)CCCc1ccccc1`, the cell count in [1] was 633. Also, the inhibition in assay [1] is -10.9% (inactive); in assay [3], -92.8% (inactive); in assay [5], 9.37% (inactive); in assay [10] it was 128% (active); in assay [11], 16.6% (inactive); in [12] it was 29.6% (inactive). In addition, in [2], the inhibition of aggregation is -6.3% (inactive). Moreover, the nuclei count in [2] came out at 95.6%; in [3], 132%. Besides, the z-score in [4] (setting [13]) was -0.00243; in [4] (setting [14]), 0.557; in assay [4] (setting [15]), -0.117. For the same molecule, the fluorescence slope in assay [6] is -0.514 (inactive). For the same molecule, the NADPH fluorescence slope in assay [7] was -3.6e-06 (inactive). Also, the slope in assay [8] was 0.00419 (inactive). Moreover, in assay [9], the result was inactive.
As for `Oc1c(I)cc(I)c2cccnc12`, the cell count in assay [1] is 615. In addition, the inhibition was -0.5% (inactive) in assay [1]; -79.9% (inactive) in [3]; -11.9% (inactive) in assay [5]; 2.25% (inactive) in assay [10]; 12.4% (inactive) in assay [11]; 30.5% (inactive) in assay [12]. Moreover, the inhibition of aggregation in assay [2] is -10.9% (inactive). The figures for the nuclei count in assay [2] and in assay [3] were 110% and 121%, respectively. Also, the z-score in assay [4] (setting [13]) is -0.0594; in assay [4] (setting [14]), -1.99; in assay [4] (setting [15]), 1.27. For the same molecule, in assay [6], the fluorescence slope was -0.436 (inactive). Besides, the NADPH fluorescence slope in assay [7] is 7.6e-06 (inactive). Besides, the slope in [8] is 0.00528 (inactive). The molecule was called inactive in assay [9].
Regarding `C=CCOc1nc2c(c(=O)n(C)c(=O)n2C)n1Cc1c(Cl)cccc1Cl`, in assay [1], the cell count turned out to be 556. Besides, the inhibition was -2.9% (inactive) in assay [1]; 14% (inactive) in [3]; -4.7% (inactive) in assay [5]; -9.21% (inactive) in [10]; 11.4% (inactive) in [11]; 16% (inactive) in [12]. The inhibition of aggregation in assay [2] is -47.7% (inactive). Also, the nuclei count in assay [2] was 115%; in assay [3] it was 113%. Further, the results for the z-score in assay [4] (setting [13]), in assay [4] (setting [14]) and in assay [4] (setting [15]) were -0.686, 2.36 and -0.556, respectively. Moreover, the fluorescence slope in assay [6] was -0.502 (inactive). Also, the NADPH fluorescence slope in assay [7] was -0.000118 (inactive). The slope in assay [8] was 0.00485 (inactive). Moreover, the molecule was called inactive in assay [9].
Turning to `CC(=O)[C@@]1(O)CC[C@H]2[C@@H]3C[C@H](C)C4=CC(=O)CC[C@]4(C)[C@H]3CC[C@@]21C`, the cell count in [1] was 734. Besides, the inhibition in assay [1] is -6.2% (inactive); in assay [3] it was -107% (inactive); in assay [5] it was 3.45% (inactive); in assay [10], -2.53% (inactive); in assay [11], -4.16% (inactive); in [12] it was 43.2% (inactive). The inhibition of aggregation in assay [2] was 0.8% (inactive). The figures for the nuclei count in assay [2] and in [3] were 108% and 113%, respectively. Also, the z-score in assay [4] (setting [13]) is 1.42; in assay [4] (setting [14]), -0.494; in [4] (setting [15]) it was -1.54. For the same molecule, in assay [6], the fluorescence slope is -0.486 (inactive). Moreover, the NADPH fluorescence slope in assay [7] was -0.000112 (inactive). In addition, the slope in assay [8] was 0.0052 (inactive). The outcome in assay [9] was inactive.
For the molecule `CN1CCCN(C(c2ccccc2)c2ccc(Cl)cc2)CC1` (stereo not given), in [1], the cell count was found to be 564. Moreover, the inhibition in [1] is 5.7% (inactive); in assay [3], -6.3% (inactive); in [5], -5.24% (inactive); in [10] it was 43% (inactive); in assay [11] it was -26.9% (inactive); in assay [12] it was 68.6% (active). Further, the inhibition of aggregation in assay [2] is -11.5% (inactive). In addition, the nuclei count was found to be 103% in assay [2] and 120% in [3]. Moreover, the z-score in assay [4] (setting [13]) was 0.561; in [4] (setting [14]), -0.226; in [4] (setting [15]), 0.2. The fluorescence slope in [6] was -0.519 (inactive). Moreover, the NADPH fluorescence slope in [7] was -1.7e-06 (inactive). In [8], the slope was 0.00369 (inactive). Further, the molecule was called inactive in assay [9].
As to `CCCCOc1cc(C(=O)NCCN(CC)CC)c2ccccc2n1`, in assay [1], the cell count was 511 and 578. For the same molecule, the inhibition in assay [1] is -5.3% (inactive) and -4.6% (inactive); in assay [3] it was 13% (inactive) and -47.1% (inactive); in [5], 11.3% (inactive) and -6.41% (inactive); in [10] it was 1.51% (inactive) and 12.2% (inactive); in [11] it was 4.17% (inactive) and 5.36% (inactive); in assay [12], 54.6% (active) and 61.4% (active). The inhibition of aggregation in [2] was 9.3% (inactive) and -1.1% (inactive). The nuclei count in assay [2] is 92.4% and 92.8%; in [3] it was 125% and 129%. Further, the z-score in assay [4] (setting [13]) was -0.0512 and 0.242; in assay [4] (setting [14]) it was 1.21 and -0.093; in assay [4] (setting [15]), 0.116 and 1.52. Moreover, the fluorescence slope in [6] is -0.452 (inactive) and -0.465 (inactive). Further, the NADPH fluorescence slope in [7] was -7.4e-05 (inactive) and -5.9e-05 (inactive). Moreover, the slope in assay [8] was 0.00498 (inactive) and 0.00574 (inactive). Also, the call in [9] was inactive.
Turning to `COC(=O)CN(c1nc(C)c(Cl)c(OC)n1)S(=O)(=O)c1ccc(C)cc1`, in assay [1], the cell count was 706. The inhibition in assay [1] is -4.1% (inactive); in assay [3] it was -48.3% (inactive); in assay [5], -11% (inactive); in assay [10], 5.7% (inactive); in assay [11], 13.8% (inactive); in assay [12], 18.7% (inactive). For the same molecule, the inhibition of aggregation in [2] was 2.4% (inactive). Besides, the nuclei count in assay [2] was found to be 98.1%; in assay [3], 148%. Also, the z-score in [4] (setting [13]) was -0.882; in assay [4] (setting [14]), 0.458; in assay [4] (setting [15]), 1.21. In assay [6], the fluorescence slope was -0.373 (inactive). Besides, in assay [7], the NADPH fluorescence slope is -4.1e-05 (inactive). Moreover, in assay [8], the slope is 0.00465 (inactive). The call in assay [9] was inactive.
